A short description of assay [1]: Caspase-3/7 induction in CHO-K1 cells by small molecules, qHTS cell viability counter screen (AID 1346979). Note: nearly all actives have a fitted effect of over 35% in size. Note: potency is the fitted concentration of half-maximal effect. In outline:
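Seeding: 1,500 CHO-K1 cells/well. Rest: 5hr, 37C. Treatment: compounds in DMSO, 16hr. Read: CellTiter-Fluor, 1hr, fluorescence.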
Background: qHTS replaces the single test concentration by a dilution series.

Assay [2] in a line: Caspase-3/7 induction in CHO-K1 cells by small molecules, qHTS assay (AID 1346980). Note: nearly all actives have a fitted effect of over 15% in size. Note: potency is the fitted concentration of half-maximal effect. In outline: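 Luminescent Caspase-Glo 3/7 read (30min, room temperature) quantified apoptosis induction. Cells were wild-type CHO-K1, treated with compound for 17hr at 37 C and 5% CO2.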
For assay [3], the target named is Nuclear receptor subfamily 1 group I member 2 (Homo sapiens) (UniProt O75469). In words: Human pregnane X receptor (PXR) small molecule agonists, qHTS assay (AID 1346982). Note: nearly all actives have a fitted effect of over 35% in size. Note: potency is the fitted concentration of half-maximal effect. A digest of the protocol: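 Agonist mode qHTS: PXR-Luc HepG2 cells plated 5 hr before DMSO-dissolved compounds were pinned in, cultured 24 hr at 37 C, 5% CO2; ONE-Glo luminescence readout.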
Assay [4] concerns the target Cytochrome P450 2D6 (Homo sapiens) (UniProt P10635). In words: Cytochrome P450 Family 2 Subfamily D Member 6 (CYP2D6) small molecule antagonists: luciferase reporter qHTS assay (AID 1671196). For activity change, negative = inhibition: series mostly up to about 120 µM. Note: nearly all actives have a fitted effect of over 50% in size. Note: potency is the fitted concentration of half-maximal effect. In outline:
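P450-Glo format: CYP2D6 converts a proluciferin substrate to luciferin in an NADPH-driven reaction lasting 1 h at room temperature. Light output, proportional to CYP2D6 activity, reflects interference by test chemicals.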
A general note: A reporter such as luciferase makes a cellular process visible.

The target in assay [5] is Cytochrome P450 2C19 (Homo sapiens) (UniProt P33261). In words: Cytochrome P450 Family 2 Subfamily C Member 19 (CYP2C19) small molecule antagonists: luciferase reporter qHTS assay (AID 1671197). For activity change, negative = inhibition: series mostly up to about 120 µM. Note: nearly all actives have a fitted effect of over 65% in size. Note: potency is the fitted concentration of half-maximal effect. A digest of the protocol:
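Inhibition of CYP2C19 was scored from loss of luminescence in a P450-Glo proluciferin substrate assay, NADPH-started and run 1 h at 37C, with ketoconazole as positive control.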

For assay [6], the target named is Cytochrome P450 2C9 (Homo sapiens) (UniProt P11712). Kind of assay: Cytochrome P450 Family 2 Subfamily C Member 9 (CYP2C9) small molecule antagonists: luciferase reporter qHTS assay (AID 1671198). For activity change, negative = inhibition: series mostly up to about 120 µM. Note: nearly all actives have a fitted effect of over 50% in size. Note: potency is the fitted concentration of half-maximal effect. In outline:
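Enzyme-substrate mix preincubated with compound 10 min at room temperature; reaction started with NADPH regeneration solution, 1 h 37C. Luminescent luciferin product read after 20 min detection reagent.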

The target of assay [7] is Cytochrome P450 1A2 (Homo sapiens) (UniProt P05177). Kind of assay: Cytochrome P450 Family 1 Subfamily A Member 2 (CYP1A2) small molecule antagonists: luciferase reporter qHTS assay (AID 1671199). For activity change, negative = inhibition: series mostly up to about 120 µM. Note: nearly all actives have a fitted effect of over 50% in size. Note: potency is the fitted concentration of half-maximal effect. In outline: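 Inhibition of CYP1A2 conversion of proluciferin to luciferin, detected by luminescence. Reaction run 1 h at room temperature with NADPH regeneration after brief compound preincubation.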

A short description of assay [8]: Caspase-3/7 induction in HepG2 cells by small molecules, qHTS cell viability counter screen (AID 1346981). Note: nearly all actives have a fitted effect of over 30% in size. Note: potency is the fitted concentration of half-maximal effect. In outline: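 Steps: seed 2,000 HepG2 cells per well; incubate 5 hr at 37 C; pin-add compounds in DMSO; incubate 16 hr; add CellTiter-Fluor; after 1 hr at 37 C and 5% CO2, read fluorescence.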
The target of assay [9] is Nuclear receptor subfamily 1 group I member 2 (Homo sapiens) (UniProt O75469). Kind of assay: CYP3A4 induction through human pregnane X receptor (PXR) by small molecules, qHTS assay (AID 1346984). Note: nearly all actives have a fitted effect of over 40% in size. In outline: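 Steps: seed DPX-2 cells, 5 hr at 37C; pin-transfer compounds; 24 hr at 37C; add Luciferin-IPA (3uM final), 3 hr at 37C; add One-Glo, 30 min RT; read luminescence.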

Assay [10] has the same target. Kind of assay: Human pregnane X receptor (PXR) activation by small molecules, qHTS assay (AID 1346985). Note: nearly all actives have a fitted effect of over 40% in size. In outline: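 DPX-2 cells (HepG2 co-transfected with a PXR response element and a CYP3A4-promoter luciferase construct) were seeded at 2,000 per well, rested 5 hr at 37C, then exposed to DMSO-dissolved compounds for 24 hr. Activation was read as luciferase luminescence.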

Assay [11] deals with Voltage-gated inwardly rectifying potassium channel KCNH2 (Homo sapiens) (UniProt Q12809). Kind of assay: Human Ether-a-go-go-Related Gene (hERG) channel small molecule antagonists: fluorescence cell-based qHTS assay (AID 1671200).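 For activity change, negative = inhibition: hERG-expressing U2OS cells given a thallium stimulus after FluxOR II dye loading; series mostly up to about 77 µM.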 Note: nearly all actives have a fitted effect of over 50% in size. Note: potency is the fitted concentration of half-maximal effect. A digest of the protocol:
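First, 1000 cells per well are seeded and cultured overnight at 37 C. Next, FluxOR II dye is loaded for 1 h at room temperature, protected from light. After 10 more minutes, stimulus is added and fluorescence is read.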
For orientation: Block of hERG is tested as a sign of cardiac risk.

For assay [12], the target named is Cytochrome P450 3A4 (Homo sapiens) (UniProt P08684). Kind of assay: Cytochrome P450 Family 3 Subfamily A Member 4 (CYP3A4) small molecule antagonists: luciferase reporter qHTS assay (AID 1671201). For activity change, negative = inhibition: series mostly up to about 120 µM. Note: nearly all actives have a fitted effect of over 50% in size. Note: potency is the fitted concentration of half-maximal effect. A digest of the protocol: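 Enzyme and proluciferin substrate are mixed with test chemicals for 10 min, then NADPH regeneration system drives turnover for 1 h at room temperature. A detection reagent halts the reaction; luminescence after 20 min gives relative activity.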

Values without a mark were called inactive. Results filed as inconclusive are left out. Calls of active or inactive are those of the source. Calls come from the whole dose curve; as a rule, active = well fitted curve in the direction sought with a large enough effect in the repeat runs; inconclusive = weak or mixed curves; inactive = no such curve, though single readings can be large; an effect the other way counts as inactive or inconclusive.
% is set by controls: 0 for no effect and ±100 for the full control effect.

Chain of Voltage-gated inwardly rectifying potassium channel KCNH2 (Homo sapiens) (Q12809 whole entry, looked up): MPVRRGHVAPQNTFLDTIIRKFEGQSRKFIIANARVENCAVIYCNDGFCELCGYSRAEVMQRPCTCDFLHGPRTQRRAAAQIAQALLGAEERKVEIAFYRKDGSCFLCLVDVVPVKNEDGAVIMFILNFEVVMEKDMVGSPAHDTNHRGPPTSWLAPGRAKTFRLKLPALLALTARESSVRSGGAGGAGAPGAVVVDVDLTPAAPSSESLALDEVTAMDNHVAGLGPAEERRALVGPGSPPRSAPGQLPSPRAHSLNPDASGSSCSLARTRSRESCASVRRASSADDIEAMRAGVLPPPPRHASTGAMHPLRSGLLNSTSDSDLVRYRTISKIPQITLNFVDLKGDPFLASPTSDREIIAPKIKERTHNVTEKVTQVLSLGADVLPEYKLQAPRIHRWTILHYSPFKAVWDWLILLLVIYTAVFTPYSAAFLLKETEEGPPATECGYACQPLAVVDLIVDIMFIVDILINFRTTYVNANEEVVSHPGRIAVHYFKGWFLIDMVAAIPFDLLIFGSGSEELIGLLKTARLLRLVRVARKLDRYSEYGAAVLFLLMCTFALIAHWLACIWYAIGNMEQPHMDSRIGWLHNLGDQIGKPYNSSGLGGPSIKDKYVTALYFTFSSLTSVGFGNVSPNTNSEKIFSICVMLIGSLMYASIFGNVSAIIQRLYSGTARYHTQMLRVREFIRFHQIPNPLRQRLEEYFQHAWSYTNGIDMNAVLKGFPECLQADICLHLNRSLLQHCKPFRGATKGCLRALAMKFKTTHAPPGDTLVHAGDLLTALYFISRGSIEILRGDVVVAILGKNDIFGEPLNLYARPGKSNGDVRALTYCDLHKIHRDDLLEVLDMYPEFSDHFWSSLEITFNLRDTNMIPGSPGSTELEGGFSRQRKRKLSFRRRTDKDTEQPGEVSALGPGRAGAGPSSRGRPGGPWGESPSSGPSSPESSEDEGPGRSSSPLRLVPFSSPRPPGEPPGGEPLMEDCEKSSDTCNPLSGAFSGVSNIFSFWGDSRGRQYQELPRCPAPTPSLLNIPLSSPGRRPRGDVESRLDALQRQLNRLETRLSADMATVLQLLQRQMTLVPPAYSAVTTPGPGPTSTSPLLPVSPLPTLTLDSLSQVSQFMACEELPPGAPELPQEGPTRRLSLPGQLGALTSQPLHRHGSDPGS
Chain of Cytochrome P450 3A4 (Homo sapiens) (P08684 whole entry, looked up): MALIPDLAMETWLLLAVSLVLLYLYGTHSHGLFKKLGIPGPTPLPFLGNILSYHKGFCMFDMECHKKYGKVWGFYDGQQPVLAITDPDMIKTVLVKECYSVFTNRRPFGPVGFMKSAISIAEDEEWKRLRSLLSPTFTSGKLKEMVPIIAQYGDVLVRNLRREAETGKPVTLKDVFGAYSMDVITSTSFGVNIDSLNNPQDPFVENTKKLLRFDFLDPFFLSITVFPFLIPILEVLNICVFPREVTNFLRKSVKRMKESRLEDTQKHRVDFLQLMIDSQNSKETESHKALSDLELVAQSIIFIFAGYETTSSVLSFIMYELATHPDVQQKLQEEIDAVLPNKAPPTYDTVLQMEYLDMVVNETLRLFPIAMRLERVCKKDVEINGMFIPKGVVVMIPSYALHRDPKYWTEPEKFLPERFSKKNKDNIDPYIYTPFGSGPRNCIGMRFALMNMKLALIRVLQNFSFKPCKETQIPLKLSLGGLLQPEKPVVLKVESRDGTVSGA
Chain of Cytochrome P450 2C19 (Homo sapiens) (P33261 whole entry, looked up): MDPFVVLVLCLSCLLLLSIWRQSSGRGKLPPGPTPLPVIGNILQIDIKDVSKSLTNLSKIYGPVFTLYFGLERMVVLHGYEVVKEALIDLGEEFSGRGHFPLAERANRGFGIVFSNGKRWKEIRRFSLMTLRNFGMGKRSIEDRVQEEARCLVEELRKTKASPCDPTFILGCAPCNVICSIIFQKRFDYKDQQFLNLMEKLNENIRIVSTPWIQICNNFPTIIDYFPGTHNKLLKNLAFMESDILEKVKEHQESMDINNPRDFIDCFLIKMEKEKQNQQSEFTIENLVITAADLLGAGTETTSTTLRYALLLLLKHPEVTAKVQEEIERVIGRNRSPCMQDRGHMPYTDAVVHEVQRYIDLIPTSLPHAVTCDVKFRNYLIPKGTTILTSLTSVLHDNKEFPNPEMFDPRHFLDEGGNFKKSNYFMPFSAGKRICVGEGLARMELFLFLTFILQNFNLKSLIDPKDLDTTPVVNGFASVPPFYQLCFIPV
Chain of Cytochrome P450 2C9 (Homo sapiens) (P11712 whole entry, looked up): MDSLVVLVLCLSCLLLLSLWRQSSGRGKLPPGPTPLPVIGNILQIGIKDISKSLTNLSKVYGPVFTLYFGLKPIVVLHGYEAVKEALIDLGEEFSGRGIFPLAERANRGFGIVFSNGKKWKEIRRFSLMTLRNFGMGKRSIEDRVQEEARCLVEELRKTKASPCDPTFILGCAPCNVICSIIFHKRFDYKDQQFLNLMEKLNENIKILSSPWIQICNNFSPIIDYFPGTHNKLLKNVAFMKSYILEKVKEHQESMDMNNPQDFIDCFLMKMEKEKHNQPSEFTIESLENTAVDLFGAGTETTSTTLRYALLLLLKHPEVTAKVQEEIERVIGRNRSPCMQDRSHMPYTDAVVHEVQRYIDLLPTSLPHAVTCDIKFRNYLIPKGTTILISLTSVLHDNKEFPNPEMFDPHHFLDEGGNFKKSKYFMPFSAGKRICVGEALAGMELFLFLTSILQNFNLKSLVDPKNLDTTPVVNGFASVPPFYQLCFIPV
Chain of Nuclear receptor subfamily 1 group I member 2 (Homo sapiens) (O75469 whole entry, looked up): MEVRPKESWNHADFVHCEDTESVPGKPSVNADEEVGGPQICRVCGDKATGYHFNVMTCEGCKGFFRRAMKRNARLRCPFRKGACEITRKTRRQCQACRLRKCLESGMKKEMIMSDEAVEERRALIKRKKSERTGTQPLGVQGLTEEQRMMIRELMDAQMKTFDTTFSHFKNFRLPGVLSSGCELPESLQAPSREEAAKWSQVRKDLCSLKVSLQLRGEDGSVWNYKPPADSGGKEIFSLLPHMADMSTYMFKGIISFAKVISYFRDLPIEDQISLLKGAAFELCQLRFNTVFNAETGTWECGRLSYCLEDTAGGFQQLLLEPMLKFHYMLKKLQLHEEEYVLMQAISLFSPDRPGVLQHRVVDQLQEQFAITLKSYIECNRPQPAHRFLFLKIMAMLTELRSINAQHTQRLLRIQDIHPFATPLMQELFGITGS
Chain of Cytochrome P450 1A2 (Homo sapiens) (P05177 whole entry, looked up): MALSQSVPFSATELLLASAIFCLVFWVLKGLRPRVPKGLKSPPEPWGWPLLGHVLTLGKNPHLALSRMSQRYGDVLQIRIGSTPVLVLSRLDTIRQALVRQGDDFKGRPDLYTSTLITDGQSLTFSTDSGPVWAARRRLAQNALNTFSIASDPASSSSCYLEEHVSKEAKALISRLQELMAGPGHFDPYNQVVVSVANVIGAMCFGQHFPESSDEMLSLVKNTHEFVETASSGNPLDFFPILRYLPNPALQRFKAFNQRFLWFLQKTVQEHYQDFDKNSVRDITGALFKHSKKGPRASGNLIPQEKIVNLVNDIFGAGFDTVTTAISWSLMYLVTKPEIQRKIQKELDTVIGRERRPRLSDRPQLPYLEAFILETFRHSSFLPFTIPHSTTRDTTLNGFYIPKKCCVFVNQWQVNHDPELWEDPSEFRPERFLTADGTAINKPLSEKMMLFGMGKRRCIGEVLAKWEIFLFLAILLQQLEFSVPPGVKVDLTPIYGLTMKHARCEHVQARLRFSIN
Chain of Cytochrome P450 2D6 (Homo sapiens) (P10635 whole entry, looked up): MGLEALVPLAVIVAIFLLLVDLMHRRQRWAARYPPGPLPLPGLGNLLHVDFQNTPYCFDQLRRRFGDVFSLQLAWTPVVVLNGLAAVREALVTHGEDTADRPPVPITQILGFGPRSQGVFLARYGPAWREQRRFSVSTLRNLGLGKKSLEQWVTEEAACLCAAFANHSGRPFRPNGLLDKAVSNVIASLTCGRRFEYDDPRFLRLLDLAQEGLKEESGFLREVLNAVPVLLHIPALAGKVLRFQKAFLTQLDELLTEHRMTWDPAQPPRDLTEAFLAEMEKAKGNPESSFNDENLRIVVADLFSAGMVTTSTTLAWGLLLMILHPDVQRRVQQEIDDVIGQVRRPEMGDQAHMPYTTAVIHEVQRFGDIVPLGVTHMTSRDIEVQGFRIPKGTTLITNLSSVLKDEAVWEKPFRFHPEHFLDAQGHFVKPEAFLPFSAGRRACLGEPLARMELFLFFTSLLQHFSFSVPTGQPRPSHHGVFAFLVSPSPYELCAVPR

For the compound `Nc1nc2ccccc2n1Cc1ccc(F)cc1`, the Potency was 23.7 µM (active) in [1]; 26.6 µM (active) in assay [3]; 0.692 µM (active) in [4]; 15.5 µM (active) in assay [5]; 24.5 µM (active) in [7]. Besides, the Potency result in assay [2] and in assay [6] was “inactive” in each case.
With `CCOc1nc2cccc(C(=O)OC(C)OC(=O)OC3CCCCC3)c2n1Cc1ccc(-c2ccccc2-c2nn[nH]n2)cc1` (configuration not stated), the Potency in assay [1] is 34.3 µM (active); in assay [2] it was 43.2 µM (active); in [3], 24.3 µM (active); in assay [6] it was 10 µM (active). For the same compound, in assay [7], the Potency result is “inactive”.
In the case of `NC(=O)CC[C@@H]1NC(=O)[C@H](Cc2ccccc2)NC(=O)[C@H](Cc2ccc(O)cc2)NC(=O)CCSSC[C@@H](C(=O)N2CCC[C@H]2C(=O)N[C@@H](CCCN=C(N)N)C(=O)NCC(N)=O)NC(=O)[C@H](CC(N)=O)NC1=O`, the Potency entry in [1], in assay [2], in assay [8], in assay [3], in [9] and in assay [10] was “inactive” each time. Further, the Potency result in assay [4], in assay [5], in assay [6], in [11] and in assay [12] was “inactive” each time.
`CCCCCCCC(=O)[O-].CCCCCCCC(=O)[O-].[Zn+2]`: the Potency entry in [1], in assay [2], in assay [8], in assay [3], in [4] and in [5] was “inactive” each time. The Potency entry in [11] and in assay [12] was “inactive” throughout.
On to `CC(C)OC(=O)c1cc2c(OCC(O)CNC(C)(C)C)cccc2[nH]1` (configuration not stated), for which the Potency entry in assay [1], in assay [2], in assay [8] and in assay [7] was “inactive” each time. Further, in [4], the Potency is 13.8 µM (active).
Take `CCCCCOC(=O)CCCC`: the Potency result in assay [1], in assay [2], in assay [3], in [4], in assay [5] and in [6] was “inactive” throughout. The Potency entry in assay [7] and in assay [12] was “inactive” in each case.
Consider `CCN1/C(=C/C=C/c2sc3ccccc3[n+]2CC)Sc2ccccc21`, for which the Potency was 1.46 µM (active) in assay [1], 10.3 µM (active) in assay [8], 12 µM (active) in assay [4] and 6.01 µM (active) in [12]. Further, the caspase-3/7 activation in [2] is 0.607% [at 19 µM]. The activation in assay [3] was 29.7% [at 19 µM]. The Potency entry in assay [9] and in assay [10] was “inactive” in each case. In addition, in [11], the activity change, negative = inhibition was -25.3% [at 15.8 µM].
Turning to `COc1cc(-c2nc(NC(=O)c3cc4cc(C)cc(C)c4n3CC(=O)O)sc2CCC2CCCCC2)c(OC)cc1Cl`, the Potency in assay [1] is 19.9 µM (active); in assay [2], 56 µM (active); in [3], 28.1 µM (active); in [6] it was 51.7 µM (active). The Potency result in assay [4], in [7] and in [11] was “inactive” in each case.
For `CCCCCCCCCCCCCCCCCC[N+](C)(C)Cc1ccccc1`, the Potency was 4.9 µM (active) in assay [1]; 55 µM (active) in assay [8]; 1.55 µM (active) in assay [3]; 0.18 µM (active) in assay [4]; 56.9 µM (active) in assay [5]; 40.3 µM (active) in assay [6]. Besides, the Potency is 80.4 µM (active) in [7], 2.78 µM (active) in [11] and 40.3 µM (active) in [12]. Also, the Potency result in assay [2] is “inactive”.
For `Oc1ccc(C2(c3ccc(O)cc3)CC3CC2C2CCCC32)cc1` (configuration not stated), the Potency is 46.6 µM (active) in assay [1]; 52.3 µM (active) in assay [8]; 30.5 µM (active) in assay [5]; 38.4 µM (active) in assay [6]; 38.4 µM (active) in assay [12]. The Potency result in assay [2] and in assay [4] was “inactive” throughout.
On to `NC(=O)N1C(=O)C(C(=O)c2cc(Cl)cs2)c2cc(F)c(Cl)cc21` (configuration not stated), for which the Potency in assay [1] was 61.1 µM (active); in assay [5], 79.6 µM (active); in assay [7], 17.8 µM (active); in [12], 5.03 µM (active). In addition, the Potency result in [2] is “inactive”.

Source of the values: PubChem BioAssay (Tox21).
